proKLK7 act = proKLK7 zymogen activators, primary screen, biochemical, fluorescence intensity; Kallikrein-7 (Homo sapiens), P49862; purified proKLK7, EDANS-DABCYL substrate fluorescence; 100% is mature enzyme control, 0% vehicle; activation, % at 7 µM; 370,000 compounds, 0.9% hits; AID 652039, 2013;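 active means activation above the mean of all tested compounds plus 3 SD, computed per campaign excluding outliers beyond control limits, cut at about 13% in these data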
Target sequence (P49862 whole entry, looked up): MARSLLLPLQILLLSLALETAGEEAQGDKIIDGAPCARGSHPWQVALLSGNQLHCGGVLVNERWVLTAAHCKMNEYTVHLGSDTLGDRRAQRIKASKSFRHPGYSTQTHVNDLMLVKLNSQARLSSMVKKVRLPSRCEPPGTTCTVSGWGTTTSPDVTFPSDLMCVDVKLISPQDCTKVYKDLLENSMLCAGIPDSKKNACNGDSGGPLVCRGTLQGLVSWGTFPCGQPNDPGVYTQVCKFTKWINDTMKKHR
rCAG binder = binders of r(CAG) RNA repeats, primary screen, biochemical, fluorescence; r(CAG) RNA repeat, TO-PRO-1 dye displacement fluorescence; inhibition, % at 3 µM; 370,000 compounds, 1.3% hits; AID 651821, 2012;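 active means inhibition above the plate cutoff, the mean of all test compounds on that plate plus 3 SD, cut at about 35% in these data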;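 further: 0% = DMSO alone and 100% = 100 µM mitoxantrone as full dye displacement; higher means more dye released from RNA so lower well fluorescence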
ADAM10 inh = human ADAM10 inhibitors, primary screen, biochemical, QFRET, HTS; 370,000 compounds, 0.62% hits; recombinant ADAM10, EDANS/DABCYL FRET peptide cleavage, 3 h; inhibition, % at 7 µM;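 active means inhibition above a per-campaign cutoff equal to the mean of compounds falling between control-based bounds plus 3 SD, cut at about 20% in these data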;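 further: 0% = DMSO wells while the 100% control is not disclosed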
ADAM17 inh = ADAM17 inhibitors, primary screen, biochemical, QFRET; Disintegrin and metalloproteinase domain-containing protein 17 (Homo sapiens), P78536; recombinant ADAM17, EDANS/DABCYL FRET peptide cleavage; 370,000 compounds, 0.83% hits; inhibition, % at 6.95 µM;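 active means inhibition above the mean of compounds lying between control limits plus 3 SD, set per campaign, cut at about 8.5% in these data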;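 further: 0% = DMSO-only wells as the low control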
NR3A LBD binder = binders of NR3A ligand-binding domain, primary screen, biophysical, differential scanning fluorimetry, uHTS; AID 1259313, 2017; NR3A LBD differential scanning fluorimetry, Tm shift; 0% = protein alone, 100% = glycine-bound protein; 340,000 compounds, 2.5% hits; Tm shift relative to glycine control, % at 25 µM; Glutamate receptor ionotropic, NMDA 3A (GRIN3A) ligand-binding domain;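 active means melting temperature shift of at least 10% of the positive control shift, at one fixed dose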
AHR activator = AHR activators, primary screen, cell-based, luminescence, luciferase reporter, human; 320,000 compounds, 2.5% hits; AHR-responsive luciferase reporter cells; activation, % at 5 µM; in the data active means activation above about 47%;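 further: 0% = vehicle wells and 100% = reference agonist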
proKLK7 act conf = proKLK7 zymogen activators, confirmation, biochemical, fluorescence intensity, triplicate; 3,200 compounds, 68% hits; activation, % at 7 µM; AID 686949, 2013; purified proKLK7, EDANS-DABCYL substrate fluorescence; scaled: vehicle 0, mature enzyme 100; shares compounds with proKLK7 act;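 active means activation, as change over the incubation, above the mean of all tested compounds plus 3 SD, cut at about 13% in these data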
EDANS-DABCYL int = EDANS-DABCYL substrate optical interference, artefact control for kallikrein-7 zymogen activator project, biochemical, fluorescence intensity, high throughput; no enzyme, 4 h; solvent 0%, active enzyme control 100%; 3,200 compounds, 80% hits; activation, % at 7 µM; AID 686952, 2013; shares compounds with proKLK7 act;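 active means activation above the all-compound mean plus 3 SD, ignoring values outside control-based bounds, cut at about 4.8% in these data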;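 further: value is the 4 h activation minus the activation read at time zero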
EDANS interf = counter-screen for kallikrein-7 activators: EDANS-DABCYL interference, dose response. shares compounds with proKLK7 act. EDANS-DABCYL peptide fluorescence interference, no enzyme. EC50, µM. 250 compounds, 20% hits. AID 720493;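 active means compounds that raise the fluorescence signal in this interference counterscreen, with EC50 at or below 10 µM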;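 further: intact quenched peptide substrate alone read at 355 nm excitation and 520 nm emission; signal is fluorescence gain from T0 to T4 after four hours at room temperature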
An asterisk follows results filed as active; i = inactive; · = no result shown. This is a sample that favours compounds with a hit; in the whole collection about 7% have one here.

SMILES	proKLK7 act	rCAG binder	ADAM10 inh	ADAM17 inh	NR3A LBD binder	AHR activator	proKLK7 act conf	EDANS-DABCYL int	others
CCCc1nc2c(C)cc(Br)cn2c1Cc1cccc(Cl)c1	1	3	-13	-6	·	·	·	·
NS(=O)(=O)c1cccc(NC(=O)COC(=O)CCSc2ccccc2)c1	0	4	0	-2	-1	5	·	·
CCc1nc(Nc2ccccc2)c2oc3ccccc3c2n1	0	7	-44	-11	-11	22	·	·
COC(=O)[C@]12C[C@H](CC(=O)N3CCCCC3)C(=O)N(Cc3ccc(Cl)cc3Cl)C1=C[C@H](C(C)C)O[C@@H]2C1CC1	1	1	2	-1	·	·	·	·
O=C(OCC(=O)N1CCCc2ccccc21)c1ccccc1NCCO	6	-4	i	i	-3	11	·	·
CCC(C)NC(=O)c1cc2c(=O)[nH]c3ccc(C)cc3c2s1 (centres undefined)	35*	12	-390	-165	-1	1	-16	-17
CC(=O)Nc1cccc(C(=O)Oc2cccc(C)c2)c1O	40*	4	-43	-12	-1	12	48*	51*
CS(=O)(=O)N(CC(=O)O)Cc1cccc(CN(CC(=O)O)S(C)(=O)=O)c1	1	4	7	4	-4	1	·	·
CCN1CCN(c2cc(C)c3cc(NC(=S)N4CCN(c5ccccc5F)CC4)ccc3n2)CC1	14*	-6	-358	-118	1	28	1	2
CCOC(=O)C(=NC(C)CC)NNc1ccc(Br)cc1 (centres undefined)	16*	-2	-11	-4	-4	21	24*	26*
Nc1ccccc1C(=O)Nc1nccs1	50*	1	i	i	-3	-1	14*	16*
O=C(COC(=O)c1cc(Cl)ccc1O)Nc1ccc2c(c1)OCCO2	19*	6	-27	-7	-8	1	19*	16*
COC(=O)c1ccccc1NC1CC(=O)N(c2c(C)cccc2C)C1=O (centres undefined)	88*	8	i	-265	-3	3	48*	49*
COc1cccc(NC(=O)CN(C)C(=O)c2cc(-c3ccccc3)nc3ccc(C)cc23)c1	0	4	0	4	6	·	·	·
CC(NC(=O)C1=CC=CN2CCS(=O)(=O)N=C12)c1ccc(Cl)cc1Cl (centres undefined)	5	1	-390	-111	0	-1	·	·
CCNC(=O)COC(=O)c1cc(-c2ccco2)nc2ccccc12	121*	28	-456	-157	0	5	17*	19*
CCOC(=O)COc1ccc2c(c1)C(=O)CC(C)(C)O2	18*	-6	i	-423	3	1	67*	67*
COC(=O)[C@]12C[C@H](CC(=O)N3CCCCC3)C(=O)N(CCC3=CCCCC3)C1=C[C@H](C1CCCC1)O[C@@H]2C	0	7	-11	-8	·	·	·	·
O=C1NC(c2ccccc2O)Nc2ccccc21 (centres undefined)	22*	1	-397	-149	-3	37	11	17*
COC(=O)c1ccc(C(=O)N2CCCC(C)(C(=O)NS(=O)(=O)C3CC3)C2)cc1 (centres undefined)	1	5	3	-2	·	·	·	·
COC(=O)[C@]12CCCCC=C1N(CCc1ccc(OC)c(OC)c1)C(=O)[C@H](CC(=O)NCCc1ccccc1OC)C2	0	1	-2	0	·	·	·	·
Cc1ccc(-c2cc(-c3nnc(SCC(=O)Nc4nccs4)n3N)[nH]n2)cc1	0	8	-8	-1	·	·	·	·
COc1cc2sc3cc(NCC[C@@H]4CCCN4C)ccc3c(=O)c2cc1OC	21*	13	i	-284	-1	8	-68	-65
CSc1ccc(C2NC(=O)c3ccccc3N2)cc1 (centres undefined)	17*	0	i	-261	-1	10	17*	13*	EDANS interf=>69
CCOC(=O)C1=CCN(S(=O)(=O)c2ccc(Br)cc2)C1c1cccc(F)c1 (centres undefined)	0	5	1	1	·	·	·	·
SMILES	proKLK7 act	rCAG binder	ADAM10 inh	ADAM17 inh	NR3A LBD binder	AHR activator	proKLK7 act conf	EDANS-DABCYL int	others
Cc1cc(NS(=O)(=O)c2ccc(NC(=O)Cc3ccccc3)cc2)no1	-1	4	-5	-7	·	·	·	·
COC(=O)c1ccc(NC(=O)c2cc(-c3ccncc3)nc3ccccc23)cc1	0	5	3	1	-5	4	·	·
NC(=S)c1cc2ccc(O)cc2oc1=O	24*	2	i	i	2	·	70*	73*
CCN(C(=O)c1cc2c(=O)[nH]c3ccc(C)cc3c2s1)c1ccccc1F	1	24	-1	-3	0	10	·	·
Cc1cc(C)c(NC(=O)c2cn3c4c(c(N5CCN(C)CC5)c(F)cc4c2=O)OCC3C)c(C)c1 (centres undefined)	2	-8	-335	-84	1	-3	·	·
COc1ccc(-c2cc(C(F)(F)F)nc(SCC(N)=O)n2)cc1	15*	-2	i	-319	-3	-2	6	6.6*
COc1ccc(NC(=O)Nc2ccc(F)cc2F)c(C)c1	-1	-2	-2	0	-1	1	·	·
Cc1cccn2c(=O)c3cc(C(=O)NCC4CCCO4)c(=N)n(CCN4CCOCC4)c3nc12 (centres undefined)	14*	-5	i	i	1	8	9	9.4*
N=C1/C(=C\c2coc3ccccc3c2=O)C(=O)N=C2SC(c3ccncc3)=NN12	43*	-42	-132	-54	-1	-5	47*	39*	EDANS interf=i
O=C(NCc1cccnc1)c1ccc(-c2cccc(Cl)c2Cl)o1	0	3	-2	-1	-5	22	·	·
COc1nccnc1NS(=O)(=O)c1ccc(N=Cc2c(C)[nH]n(-c3ccccc3)c2=O)cc1	0	10	-3	-3	-3	8	·	·
CC1(C)CC(=O)c2cc(OCC(=O)N3CCN(c4ccccc4F)CC3)ccc2O1	10	-8	-358	-134	-1	12	·	·
CN(C)C(=O)COc1ccc2cc(-c3ccccc3)c(=O)oc2c1	33*	2	i	i	3	2	66*	74*

Screens (PubChem)
